Only some compounds are listed: those with a hit (about 5.7% of all), similar ones and a draw of the others.
Nrf2 inh: Nrf2 pathway inhibition | 360,000 tested, 2.1% active | A549 ARE-Fluc reporter, luciferase luminescence, 18-24 h | Potency, µM (top dose mostly 46 µM), without a hit: top-dose activity change, negative = inhibition, actives largely listed as inhibitors; further: potency means the concentration at half of the fitted maximal effect; nearly all actives have a fitted effect of over 60% in size
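Cells were seeded and rested 2 h, then exposed to compounds for 18-24 h. CellTiter-Fluor was read first as a viability measure. BugLite was added 15 min before the final luminescent read of ARE-luciferase activity in A549 cells.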
KB-3-1 cytotox: kills parental KB-3-1 adenocarcinoma cells. KB-3-1 viability, CellTiter-Glo ATP luminescence, 72 h. Potency, µM (top dose mostly 46.1 µM), hits mostly cytotoxic. 400,000 tested, 1.4% active. AID 1347075; further: potency means the concentration at half of the fitted maximal effect; nearly all actives have a fitted effect of over 60% in size
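Luminescent ATP read-out (CellTiter-Glo) measures survival of drug-naive KB-3-1 cells after 72 h compound exposure at 37 °C. Titration series was screened from lowest to highest concentration, with DMSO vehicle plates as background controls.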
PI4K2A block: inhibitors of human PI4K2A. Q9BTU6. 420,000 tested, 0.13% active. AID 1346378. activity change, negative = inhibition, % at 76.9 µM. purified PI4K2A, ADP-Glo luminescence, 1 h; stronger effect = lower value; in the data active means activity change below about -50%; inconclusive means mostly about -30% to -49%;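 further: -100% = wells without enzyme as full effect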
Target sequence (Q9BTU6 whole entry, looked up): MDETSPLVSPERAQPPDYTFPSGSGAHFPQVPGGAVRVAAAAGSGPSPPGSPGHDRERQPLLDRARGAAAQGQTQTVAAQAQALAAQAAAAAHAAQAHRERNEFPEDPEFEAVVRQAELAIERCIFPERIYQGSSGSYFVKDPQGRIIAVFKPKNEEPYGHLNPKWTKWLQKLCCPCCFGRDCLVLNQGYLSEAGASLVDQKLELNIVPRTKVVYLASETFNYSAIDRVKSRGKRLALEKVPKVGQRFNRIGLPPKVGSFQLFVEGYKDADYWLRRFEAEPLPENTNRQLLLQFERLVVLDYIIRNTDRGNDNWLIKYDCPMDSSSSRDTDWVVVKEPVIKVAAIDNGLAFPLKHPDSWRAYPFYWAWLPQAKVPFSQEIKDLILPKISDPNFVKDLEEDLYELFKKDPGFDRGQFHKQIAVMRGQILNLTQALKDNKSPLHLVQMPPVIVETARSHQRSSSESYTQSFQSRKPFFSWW
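PI4K2A activity was measured by ADP-Glo luminescence: enzyme (4 ug/mL stock) and phosphatidylinositol (1.2 mM stock) in Tris pH 7.5/MgCl2/EGTA/Triton X-100 buffer were reacted with ATP (300 microM stock) for one hour at ambient temperature.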
KB-V1 cytotox: kills drug-selected multidrug resistant KB-V1 cells; KB-V1 MDR cells viability, CellTiter-Glo, 72 h; Potency, µM (doses to about 46.1 µM), actives largely listed as cytotoxic; 400,000 tested, 3.4% active; further: potency means the concentration at half of the fitted maximal effect; nearly all actives have a fitted effect of over 60% in size
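In this primary screen, KB-V1 cells overexpressing P-gp are incubated with library compounds (lowest to highest concentration) for 72 h at 37 degrees C before a luminescent ATP viability read.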
A549 tox: counter-screen for Nrf2 inhibitors: cytotoxicity in A549 cells; AID 504648; Potency, µM (highest dose often 46 µM), inactives show at the top dose activity change, negative = cytotoxicity, actives largely listed as inhibitors; A549 ARE-Fluc cells, CellTiter-Fluor viability, 18-24 h; 390,000 tested, 0.16% active; further: potency means the concentration at half of the fitted maximal effect
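A549 ARE_Fluc cells in 5% FBS OPTI-MEM were exposed to compounds in concentration-response for 18-24 h at 37 deg C. Viability was read by CellTiter-Fluor fluorescence (Ex 405/Em 525) after 30 min, before the luciferase read.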
Giardia kill: kills Giardia lamblia | activity change, % at 7.66 µM, hits read low | 340,000 tested, 0.15% active | AID 540267 | Giardia lamblia trophozoite viability; in the data active means activity change below about -80%; inconclusive means between about -30% and that limit;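 further: parasites exposed to compound for two days anaerobically before the ATP read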
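Trophozoites 100 cells/well + cpd; 48 hrs, 37 deg C, anaerobic. ATPLite 1-Step added, 15-30 min RT, luminescence read (ATP-based viability).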
* marks the source's active call; other numbers are inactive results; i = inactive; ? = inconclusive; . = no result shown; [ ] = another dose, or the depositor's remark. Unless noted, the call rests on the fitted dose curve; in most records, active means well fitted curve in the direction sought with a large enough effect; inconclusive means small, poorly fitted or top-dose-only effect, or another doubt; inactive means no such curve, though single readings can be large; an effect the other way counts as inactive or inconclusive. Unless noted, on the % scale 0 is the no-effect control and ±100 the full control effect.

SMILES | Nrf2 inh | KB-3-1 cytotox | PI4K2A block | KB-V1 cytotox | A549 tox | Giardia kill
O=c1c2ccccc2[nH]c(=S)n1CCCN1CCN(c2ccccc2F)CC1 | ? | i | -10 | i | 5% | -4
CCCN1CCN(C(=S)Nc2ccc([N+](=O)[O-])cc2)CC1 | -2% | i | -2 | 21µM* | -2% | 5
N#Cc1nc(-c2ccc(OCc3ccccc3)cc2)oc1NCCCn1ccnc1 | -13% | ? | 2 | 23µM* | -1% | 8
COc1cc(C(=O)c2cocc2C(=O)c2ccc3c(c2)OCO3)cc(OC)c1OC | -5% | ? | -5 | 1.2µM* | -8% | -5
CCc1cccc(NS(=O)(=O)c2ccc3c(c2)n(C)c(=O)n3C)c1 | 13µM* | i | 0 | i | -6% | 0
Cn1cc([C@@H]2C[C@H]3CN(Cc4cccc(Cl)c4)C(=O)[C@]34CCCN24)c(-c2ccccc2)n1 | 21µM* | i | -19 | i | ? | 8
Cc1ccc(C)c(NS(=O)(=O)c2cc(C(=O)N3CCc4ccccc4C3)ccc2Cl)c1 | 18µM* | i | 1 | ? | -18%[1.84 µM] | 0
Cc1ccc(C2c3c(-c4ccccc4O)n[nH]c3C(=O)N2Cc2ccncc2)cc1 (centres undefined) | -15% | 8.2µM* | 2 | ? | -12% | 20
Cc1nc(-c2ccccc2)nc2[nH]c(=O)n(-c3ccccc3)c(=O)c12 | -24% | ? | -2 | 21µM* | -19% | 4
c1ccc(-c2nnc(N3CCN(c4ccccn4)CC3)c3ccccc23)cc1 | 18µM* | ? | 3 | ? | ? | 42
COc1ccccc1N1CCN(Cc2cc(COC(C)C)c3cccnc3c2O)CC1 | ? | . | -11 | . | -3% | .
COc1ccc(NC(=O)C2(C)Cc3c(-c4cccc(C(N)=O)c4)ccnc3O2)cn1 (centres undefined) | . | 9.2µM* | 6 | i | . | .
CN(C(=O)c1cnc(N2CCOCC2)c2ccccc12)c1ccccc1F | . | i | 0 | i | 4% | .
CCSC1=N/C(=C\c2cccnc2)C(=O)N1c1ccccc1 | 4% | i | 3 | 18µM* | -2% | 0
CC1(C)Cc2ccccc2C(/C(=N\Nc2cccc(Cl)c2)C(N)=O)=N1 | ? | ? | -2 | i | -28% | -6
Cc1cc(C)c2c(C)c(C(=O)NCc3ccncc3)oc2c1 | 11% | i | 4 | ? | 3% | -4
N#C/C(=N\Nc1ccc(Cl)c(Cl)c1)C(=O)C1CC1 | -21% | 16µM* | 1 | ? | ? | -14
Cc1cc2oc(=O)cc(Cn3ncc(Cl)c(Cl)c3=O)c2cc1Cl | ? | 13µM* | 6 | ? | ? | 21
CCCN1C(=O)c2ccccc2NC1c1ccc(OC)cc1OC (centres undefined) | -23% | i | -5 | ? | 6% | -3
CCN(CC(=O)Nc1ccc(OC)c(OC)c1)S(=O)(=O)c1ccc(C)cc1 | . | i | -4 | 13µM* | -9% | 7
CCCCNC(=O)NC1CCN(CC(=O)Nc2ccc3c(c2)OCCO3)CC1 | . | . | 1 | . | . | .
CN(c1ccc(C(=O)Nc2ccc(S(=O)(=O)N3CCCC3)cc2)cc1)S(C)(=O)=O | 9.2µM* | ? | -1 | ? | -26% | 15
CCc1cc2c(NCC3CCCO3)ncnc2s1 (centres undefined) | ? | ? | 1 | 16µM* | -8% | 17
COc1cc(/C=N\NC(=O)c2cccnc2)ccc1OC(=O)c1ccccc1Cl | 15µM* | i | 4 | ? | -5% | 12
O=C(c1ccc(C#Cc2ccccc2)o1)N1CCN(c2ccccn2)CC1 | 18µM* | i | -3 | i | ? | 10
CC(=O)Nc1ccc(NC(=O)c2ccc(N(C)S(=O)(=O)c3ccc(C)cc3)cc2)cc1 | 4% | i | -2 | i | 4% | -8
CCN(CC)c1ncnc2c1[nH]c1ccccc12 | ? | i | 2 | i | -3% | -12

Screens from PubChem BioAssay.
